Screening data as filed in PubChem BioAssay.
PKM2 activator = qHTS Assay for Activators of Human Muscle isoform 2 Pyruvate Kinase. actives 0.34% (n = 260,000). purified PKM2, Kinase-Glo ATP luminescence, activation; response scale: 0% is enzyme alone, no compound. Potency, µM (top dose mostly 57.5 µM), inactives show at the top dose activation, usual class: activators. AID 1631, 2009; further: potency means the concentration at half of the fitted maximal effect; nearly all actives have a fitted effect of over 55% in size
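hPK-M2, >95% pure; 0.1 mM ADP / 0.5 mM PEP final; imidazole pH7.2 buffer w/ 7 mM MgCl2, 50 mM KCl; 1 h RT; Kinase-Glo lum. Intermediate enzyme activity for dual inhibitor/activator qHTS.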
CtBP-E1A inh = qHTS Assay for Inhibitors of the CtBP/E1A Interaction; CtBP / adenovirus E1A interaction (AlphaScreen); AlphaScreen GST-E1A/His-CtBP binding, 1536-well; stronger effect = lower value; activity change, % (test concentration not listed); actives 0.49% (n = 340,000); AID 651724, 2012; in the data active means activity change below about -65%; inconclusive means mostly about -30% to -63%
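Homogeneous bead-based format: GST-tagged E1A captured on glutathione donor beads, His-tagged CtBP on nickel acceptor beads; compounds precede bead addition by 2 h at 37 °C.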
Gal4-VP16 FLuc = VP16 counterscreen qHTS for inhibitors of ROR gamma transcriptional activity. Potency, µM (series often up to 53.6 µM), for inactives: at the highest dose activity, negative = inhibition, usual class: inhibitors. AID 2546, 2010. Drosophila S2 Gal4-VP16 UAS-luciferase, luminescence, 20 h. actives 3.5% (n = 310,000);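 further: Gal4-VP16 expression switched on by copper sulfate through the metallothionein promoter; potency means the concentration at half of the fitted maximal effect; nearly all actives have a fitted effect of over 50% in size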
Six1-Eya2 blk = qHTS Assay for Inhibitors of the Six1/Eya2 Interaction. activity change, % (concentration not given with the values). AID 651725, 2012. AlphaScreen GST-Six1/His-Eya2 binding, biochemical; stronger effect = lower value. actives 0.56% (n = 360,000). Homeobox protein SIX1 (Homo sapiens) + Protein phosphatase EYA2 (Homo sapiens), …; in the data active means activity change below about -65%; inconclusive means mostly about -30% to -63%
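AlphaScreen with GST-Six1 and His-Eya2 (5X mix: 250 nM and 500 nM), glutathione donor and nickel acceptor beads; buffer 50 mM Tris pH 8.0, 300 mM NaCl, 1 mM TCEP; 1 h at 37 C in the dark.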
RORgamma inh = qHTS for inhibitors of ROR gamma transcriptional activity | AID 2551, 2010 | Drosophila S2 Gal4-RORgamma UAS-luciferase reporter, 20 h | actives 5.4% (n = 310,000) | Potency, µM (highest dose often 53.6 µM), for the others: at the highest dose activity change, negative = inhibition, hits mostly inhibitors; further: potency means the concentration at half of the fitted maximal effect; nearly all actives have a fitted effect of over 60% in size
Target sequence (P51450 whole entry, looked up, the tested form may be a part): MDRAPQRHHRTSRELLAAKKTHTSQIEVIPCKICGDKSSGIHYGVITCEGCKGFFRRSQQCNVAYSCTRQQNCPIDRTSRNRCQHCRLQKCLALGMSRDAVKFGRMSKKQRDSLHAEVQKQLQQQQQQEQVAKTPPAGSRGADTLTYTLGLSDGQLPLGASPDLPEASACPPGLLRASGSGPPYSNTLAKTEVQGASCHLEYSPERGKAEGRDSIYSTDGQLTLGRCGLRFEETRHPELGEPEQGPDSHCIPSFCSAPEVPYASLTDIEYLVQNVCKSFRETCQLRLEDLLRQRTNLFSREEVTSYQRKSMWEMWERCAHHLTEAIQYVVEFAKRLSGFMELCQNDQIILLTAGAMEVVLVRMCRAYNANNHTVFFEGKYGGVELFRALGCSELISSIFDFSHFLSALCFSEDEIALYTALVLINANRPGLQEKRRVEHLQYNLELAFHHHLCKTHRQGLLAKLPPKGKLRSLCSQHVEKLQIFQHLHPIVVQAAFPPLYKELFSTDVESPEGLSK
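ROR gamma transcriptional activity was tracked as Gal4-UAS luciferase output in stably transfected Drosophila Schneider cells, with compound added 1 hr before 700 uM copper sulfate induction and a 20 hr ambient-temperature incubation.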
* hit, by the source's call; [ ] = remark or other dose. In the library only some 5.6% were active in any assay of this set; here they are far more common. Unless noted, the call rests on the fitted dose curve; in most records, active means well fitted curve in the direction sought with a large enough effect; inconclusive means small, poorly fitted or top-dose-only effect, or another doubt; inactive means no such curve, though single readings can be large; an effect the other way counts as inactive or inconclusive. On the % scale 0 is the no-effect control and ±100 the full control effect.

How did O=C(c1ccoc1)N1CCN(c2cc(-c3ccccc3)nc3cc(-c4ccc(Br)cc4)nn23)CC1 do in these assays?
CtBP-E1A inh: -7.3; Six1-Eya2 blk: 31.4

Results for O=C(CCS(=O)(=O)c1ccc(F)cc1)N1CCOCC1 ?
CtBP-E1A inh: 6.0; Gal4-VP16 FLuc: 26.5%; Six1-Eya2 blk: -6.0; RORgamma inh: -12.1%

How did CCOc1cccc(-c2c(C(=O)N/N=C/c3ccco3)nnn2-c2nonc2N)c1 do in these assays?
CtBP-E1A inh: -0.9; Gal4-VP16 FLuc: 25.1µM*; Six1-Eya2 blk: -4.2; RORgamma inh: 11.2µM*

What do the screens show for `COC(=O)CN(C#N)c1nc(NCc2ccccc2)nc(OC)n1`?
PKM2 activator: 17.7%; Gal4-VP16 FLuc: 3.4%; Six1-Eya2 blk: -0.9; RORgamma inh: 20.8%

How did O=C(/C=C/c1ccccc1)c1ccc(O)cc1 do in these assays?
Gal4-VP16 FLuc: inconclusive; RORgamma inh: 11.2µM*

Results for O=C(NC(=S)Nc1cccc(NC(=O)c2ccc(Cl)cc2Cl)c1)c1cccs1 ?
PKM2 activator: -0.8%; CtBP-E1A inh: -5.5; Gal4-VP16 FLuc: 11.2µM*; Six1-Eya2 blk: 5.0; RORgamma inh: 20µM*

What do the screens show for `CCN(CC)C(=O)COc1ccc2oc(-c3ccco3)cc(=O)c2c1`?
PKM2 activator: -1.7%; CtBP-E1A inh: -2.6; Gal4-VP16 FLuc: 6.4%; Six1-Eya2 blk: -8.2; RORgamma inh: 31.7%

What do the screens show for `CN(C)c1ccc(N=c2sc3ccccc3n2C)cc1`?
PKM2 activator: 12.7%; CtBP-E1A inh: 44.1; Gal4-VP16 FLuc: -3.3%; Six1-Eya2 blk: -84.2*; RORgamma inh: 28.1%

How did N/C(=N\OC(=O)c1ccc(Cl)cc1Cl)c1ccc(Cl)cc1 do in these assays?
PKM2 activator: 18.1%; CtBP-E1A inh: 0.6; Gal4-VP16 FLuc: -10.5%; Six1-Eya2 blk: 8.3; RORgamma inh: 1.3%

Results for CC1(c2ccc(C#N)cc2)NC(=O)N(CC(=O)Nc2cc(S(=O)(=O)N3CCOCC3)ccc2Cl)C1=O (stereo not drawn) ?
PKM2 activator: -11.2%; Gal4-VP16 FLuc: -15.3%; Six1-Eya2 blk: -2.7; RORgamma inh: -1.4%

How did CC1CCN(c2nc3ccc(C(=O)N4CCN(Cc5ccc6c(c5)OCO6)CC4)cc3s2)CC1 do in these assays?
PKM2 activator: 1.1%; CtBP-E1A inh: -1.1; Gal4-VP16 FLuc: 7.08µM*; Six1-Eya2 blk: -9.8; RORgamma inh: inconclusive

How did CCc1c(C)sc(NC(=O)CC#N)c1C#N do in these assays?
PKM2 activator: 0.6%; CtBP-E1A inh: -67.0*; Gal4-VP16 FLuc: -7.5%; Six1-Eya2 blk: inconclusive; RORgamma inh: 14.1%

What do the screens show for `Cc1cc(NC(=O)CCN2CCC(C)CC2)ccc1Br`?
PKM2 activator: 1.6%[11.5 µM]; Gal4-VP16 FLuc: 6.4%; Six1-Eya2 blk: 4.0; RORgamma inh: -3.0%

What do the screens show for `CC1CCN(c2ccc(-c3cccs3)nn2)CC1`?
Gal4-VP16 FLuc: 2µM*; Six1-Eya2 blk: 4.3; RORgamma inh: 2µM*

How did O=C(COc1ccccc1Cl)NC(=S)N1CCc2ccccc21 do in these assays?
PKM2 activator: -2.8%; CtBP-E1A inh: 11.0; Gal4-VP16 FLuc: 1.12µM*; Six1-Eya2 blk: -0.5; RORgamma inh: 0.708µM*

Results for Cc1cc2nc3c(=O)[nH]c(=O)[nH]c3nc2c([N+](=O)[O-])c1N ?
PKM2 activator: inconclusive; CtBP-E1A inh: -82.1*; Gal4-VP16 FLuc: -0.3%; Six1-Eya2 blk: -83.7*; RORgamma inh: 15.7%

Results for COc1ccccc1OCC(=O)Nc1cc(Cl)ccc1Oc1ccccc1 ?
PKM2 activator: 5.3%; CtBP-E1A inh: -15.4; Gal4-VP16 FLuc: -17.5%; Six1-Eya2 blk: 14.3; RORgamma inh: inconclusive

How did CSCCC(NC(=O)COc1ccccc1)C(=O)N(C)Cc1ccc(SC)cc1 (stereo not drawn) do in these assays?
Six1-Eya2 blk: -17.0

What do the screens show for `CC1=NN(C(N)=S)C(=O)C1N=Nc1cccc(Cl)c1C` (stereo not drawn)?
PKM2 activator: -3.9%; Gal4-VP16 FLuc: 1µM*; Six1-Eya2 blk: 0.3; RORgamma inh: 0.355µM*
